Hits are enriched below; roughly 12% of the tested compounds scored in any of these assays.
L3MBTL1 inh: L3MBTL1 (human) inhibition; Q9Y468; AlphaScreen L3MBTL1–H3K9me1 peptide binding; Potency, µM (titrated, usually from 57.1 µM), for the others: top-dose activity, negative = inhibition, usual class: inhibitors; 0.66% of 230,000 active; note: % is set by controls: 0 for no effect and ±100 for the full control effect; nearly all actives have a fitted effect of over 60% in size
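First, the protein-peptide complex forms for 30 min at room temperature (L3MBTL1 50 nM, biotinylated H3K9me1 peptide 75 nM). Next, compounds are pin-transferred and incubated 30 min. Finally, AlphaScreen beads are added and read after 30 min.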
Sfp PPTase inh: blocks B. subtilis Sfp PPTase activity; Q9F4F7; Biochemical Sfp PPTase activity, qHTS; Potency, µM, inactives show largest response in the series, negative = inhibition, hits mostly inhibitors; 3.5% of 310,000 active; AID 1490;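 note: the enzyme is Sfp with the accession as filed and its product quenches rhodamine fluorescence; 0% = enzyme reaction without inhibitor and -100% = no enzyme wells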
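Fluorescence-quenching assay with 15 nM Sfp, 5 uM rhodamine-CoA and 12.5 uM BHQ-2-labelled ybbR peptide in pH 7.6 Hepes/MgCl2 buffer. Enzyme was pre-incubated with compound for 15 min at room temperature. Rate was taken from the 30-min fluorescence change (525/598 nm).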
G9a block: G9a (human) methyltransferase inhibition | 8.8% of 350,000 active | G9a H3K9 monomethylation, AlphaScreen, 2 h | AID 504332 | Potency, µM (series often up to 102 µM), for inactives: at the highest dose activity, negative = inhibition, actives largely listed as inhibitors; note: % is set by controls: 0 for no effect and ±100 for the full control effect; nearly all actives have a fitted effect of over 75% in size
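Methyltransferase reactions run at room temperature for 2 h (20 nM enzyme, 500 nM biotin-H3K9 peptide, 20 uM SAM) after a 15 min compound preincubation; product detected by AlphaScreen beads and anti-H3K9me1 antibody.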
HP1b chromo inh: inhibitors of HP1-beta chromodomain binding to methylated histone tails; 0.56% of 390,000 active; Potency, µM (highest dose often 114 µM), for the others: at the highest dose activity change, negative = inhibition, most hits filed as inhibitors; AID 540317; P83916; AlphaScreen HP1-beta / biotin-H3K9me3 peptide binding; note: nearly all actives have a fitted effect of over 70% in size
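AlphaScreen: HP1-beta (50 nM) preformed 30 min with biotin-H3(1-18)K9me3 peptide (50 nM) in PBS pH 7.4, 0.01% Tween-20. Compound added for 30 min at RT, then streptavidin donor/nickel chelate acceptor beads (10 ug/mL) for 30 min.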
BAZ2B block: blocks human BAZ2B | Q9UIF8 | Potency, µM (titrated, usually from 114 µM), for inactives: at the highest dose activity change, negative = inhibition, hits mostly inhibitors | AlphaScreen BAZ2B-H3K14Ac peptide displacement | 4.4% of 360,000 active; note: % is set by controls: 0 for no effect and ±100 for the full control effect; nearly all actives have a fitted effect of over 60% in size
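Multi-concentration screen (max 110 uM) measuring displacement of acetylated histone H3 peptide from BAZ2B by AlphaScreen, using 50 nM protein, 50 nM peptide and 10 ug/mL streptavidin donor plus Ni-chelate acceptor beads.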
JMJD2A Tudor: inhibitors of human JMJD2A Tudor domain. O75164. AlphaScreen JMJD2A-Tudor / H3K4me3 peptide binding. Potency, µM (series often up to 114 µM), inactives show at the top dose activity change, negative = inhibition, usual class: inhibitors. 4.4% of 390,000 active. AID 504339; note: % is set by controls: 0 for no effect and ±100 for the full control effect; nearly all actives have a fitted effect of over 50% in size
Target sequence (O75164 whole entry, looked up, the tested form may be a part): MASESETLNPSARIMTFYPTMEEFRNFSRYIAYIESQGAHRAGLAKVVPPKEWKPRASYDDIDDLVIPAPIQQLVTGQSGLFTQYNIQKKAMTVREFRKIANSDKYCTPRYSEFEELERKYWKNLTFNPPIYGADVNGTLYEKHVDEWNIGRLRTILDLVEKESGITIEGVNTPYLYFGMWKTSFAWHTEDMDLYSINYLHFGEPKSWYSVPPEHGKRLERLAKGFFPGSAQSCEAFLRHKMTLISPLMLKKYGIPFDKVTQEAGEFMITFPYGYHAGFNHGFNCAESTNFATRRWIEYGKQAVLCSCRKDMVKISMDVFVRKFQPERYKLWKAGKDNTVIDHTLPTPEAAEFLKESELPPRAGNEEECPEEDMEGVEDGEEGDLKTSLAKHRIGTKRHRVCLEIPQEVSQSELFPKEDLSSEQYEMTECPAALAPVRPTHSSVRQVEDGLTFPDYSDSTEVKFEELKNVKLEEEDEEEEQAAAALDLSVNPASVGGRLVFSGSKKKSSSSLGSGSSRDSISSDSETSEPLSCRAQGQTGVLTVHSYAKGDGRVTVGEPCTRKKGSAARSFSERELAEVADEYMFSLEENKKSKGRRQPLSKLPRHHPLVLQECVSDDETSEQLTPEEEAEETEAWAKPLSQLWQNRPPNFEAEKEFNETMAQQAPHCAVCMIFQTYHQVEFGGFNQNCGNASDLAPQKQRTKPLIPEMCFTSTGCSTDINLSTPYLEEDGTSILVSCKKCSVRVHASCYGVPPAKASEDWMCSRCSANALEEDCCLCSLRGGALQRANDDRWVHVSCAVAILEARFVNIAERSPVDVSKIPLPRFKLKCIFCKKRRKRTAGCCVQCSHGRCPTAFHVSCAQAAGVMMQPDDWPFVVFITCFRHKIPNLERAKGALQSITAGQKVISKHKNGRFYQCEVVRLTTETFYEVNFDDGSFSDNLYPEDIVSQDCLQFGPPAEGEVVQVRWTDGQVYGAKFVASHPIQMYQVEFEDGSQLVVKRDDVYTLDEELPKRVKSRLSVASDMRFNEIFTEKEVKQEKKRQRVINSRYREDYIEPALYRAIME
An asterisk follows results filed as active; ? = inconclusive; . = no result shown; ! = repeats disagree; [ ] = dose if it differs, or a comment. Calls come from the whole dose curve; as a rule, active = well fitted curve in the direction sought with a large enough effect; inconclusive = small, poorly fitted or top-dose-only effect, or another doubt; inactive = no such curve, though single readings can be large; an effect the other way counts as inactive or inconclusive. Potency is the fitted concentration of half-maximal effect.

SMILES	L3MBTL1 inh	Sfp PPTase inh	G9a block	HP1b chromo inh	BAZ2B block	JMJD2A Tudor
CCOc1ccc(CCNC(=O)c2cnccn2)cc1OCC	.	9%	16%	29%	-1%	-6%
COc1ccc2nc(NC(=O)c3ccc(-c4cccc([N+](=O)[O-])c4)o3)sc2c1	1%	13%	?	.	79µM*	.
COc1ccc(OC)c(NC(=O)c2csnn2)c1	.	.	14µM*	-12%	?	?
Oc1ccc(/C=N/Nc2nccnc2Cl)c(O)c1	.	14%	38%	30%	14µM*	50µM*
CCC(C)c1ccc(-n2c(=O)c3ccccc3n3c(=S)[nH]nc23)cc1 (stereo not given)	.	?	1.1µM*	-30%	3%	-10%
CCc1cccc(CC)c1NC(=S)NCC(c1cccnc1)N1CCOCC1 (stereo not given)	1%	1%	19%	40%	-4%	-11%
COC(=O)c1cc2sccc2n1Cc1nc(-c2cccc(Br)c2)oc1C	.	.	?	12%	2%	-11%
CC(=O)c1ccc(NC(=O)CCc2c(C)nc3c(c(C)nn3-c3ccc(C)cc3)c2C)cc1	.	.	-29%[59 µM]	13%	?	-11%
O=C(CCSc1ccccc1)NCCSCc1ccco1	2%	50µM*	9%	13%	5%	-20%[57.1 µM]
CC(C)CN(C[C@@H](OP(=O)(O)O)[C@H](Cc1ccccc1)NC(=O)O[C@@H]1CCOC1)S(=O)(=O)c1ccc(N)cc1	.	-8%	15%[12.7 µM]	.	.	.
O=C(N/N=C/c1sc(N2CCCCC2)nc1-c1cccs1)C1CC1	12%	56µM*	25µM*	20%	13%	?
CCc1ccc(CCC(=O)Nc2ccc(C(=O)O)cc2)o1	.	-10%	19%	21%	-26%	-3%
Cc1nn2c(=O)cc(COC(=O)COc3ccc(F)cc3)nc2s1	.	.	10%[59 µM]	20%	-11%	-5%
COc1ccccc1CNc1ncncc1-c1ccc(N(C)C)cc1	.	-6%	.	.	.	.
CCOC(=O)c1ccc(NC(=O)c2csc3c2CCCC3)cc1	.	.	1%[59 µM]	26%	1%	14%
OCCNCC(O)CN1c2ccccc2Sc2ccccc21 (stereo not given)	-8%	8%	13%[59 µM]	-13%	?	-34%
COc1ccc(C(=O)NNC(=S)NC(=O)c2ccc(F)cc2)cc1Br	.	.	.	?	.	-30%
COC(=O)c1ccccc1NC(=O)CSc1cc(-c2ccccc2)nc(C)n1	.	.	10%[59 µM]	43%	-3%	9%
Cc1cc2nnc(SC3CCCCN(C(=O)c4ccc(F)cc4)C3=O)n2c2ccccc12 (stereo not given)	0%	1%	40µM*	31%	0%	?
COc1ccccc1NCC(O)Cn1c2ccccc2c2ccccc21 (stereo not given)	.	19%	?	?	40µM*	40µM*
S=C(NCc1ccco1)N1CCN(c2ccccc2Cl)CC1	-7%	-1%	56µM*	-11%	-32%	-28%
Cc1cc(C)nc(NS(=O)(=O)c2ccc(NC(=O)CSc3nc(-c4ccccc4)c(C#N)c(=O)[nH]3)cc2)n1	.	27%	79µM*	26%	.	-6%
Clc1ccc(CN2CCCCCC2)cc1	-4%	1%	13µM*	?	?	1.8µM*
O=C(NC(=S)Nc1cccc2cccnc12)c1ccccc1	-7%	9%	-16%	12%	9%	-9%
Clc1ccccc1N/N=C/c1ccc2c(c1)OCO2	-8%	-25%	8.9µM*	-17%	-6%	-11%
SMILES	L3MBTL1 inh	Sfp PPTase inh	G9a block	HP1b chromo inh	BAZ2B block	JMJD2A Tudor
O=C(O)/C(=C\c1cn(-c2ccccc2)nc1-c1ccc(Cl)cc1)NC(=O)c1ccccc1	.	29%	-10%[59 µM]	10%	-8%	-7%
Cc1ccc(C2=NN(S(=O)(=O)c3ccccc3)C(c3ccco3)C2)cc1 (stereo not given)	-8%	.	-2%[12.7 µM]	34%	-8%	-16%
COc1cccc(C(=O)/C=C2\Sc3ccccc3N2C)c1	67%	-11%	54%	163%	57%	82%
O=C(C[n+]1cccc2ccccc21)c1ccc(Br)cc1	6%	-1%	7%	17%	-26%	-9%
CC1CCC(NC(=O)c2cccc(S(=O)(=O)N3CCN(c4ccc(F)cc4)CC3)c2)CC1 (stereo not given)	1%	.	?	39%	7%	6%
Cc1ccc(N(CC(=O)NCc2ccco2)C(=O)CCC(=O)Nc2nccs2)c(C)c1	.	18%	71µM*	-15%	-10%	-14%
O=C(Nc1cccc([N+](=O)[O-])c1)Nc1cccs1	.	-27%	40µM*	-8%	?	?
CCOC(=O)c1cc2c(=O)n3ccccc3nc2n(Cc2ccco2)c1=NC(=O)c1ccc(OC)cc1	?	?	-12%	22%	-8%	9%
C[C@@]12C=Cc3occc3C1CC[C@@]13C[C@@H](CCC12)[C@@](O)(CO)C3 (stereo not given in full)	.	-28%	14µM*	.	.	.
CCCC(c1nnnn1CCc1ccccc1)N1CCN(C(=O)c2ccco2)CC1 (stereo not given)	2%	3%	?	44%	-34%	-16%
COc1cccc(N=Nc2c(=O)[nH]n3c(=O)c4c([nH]c23)CCC4)c1	?	-27%	?	?	45µM*	50µM*
COc1ccc(-c2nc3ccc(C)cn3c2NCc2ccccc2)cc1SC1CCCCC1	-12%	.	2%[2.33 µM]	34%	50µM*	79µM*
Cc1cc(=O)oc2cc(OCC(=O)N3CCOCC3)ccc12	-7%	32µM*	7.1µM*	-42%	-5%	79µM*
CCOC(=O)N1CCc2c(sc3c2c(=O)n(CCc2ccccc2)c(=O)n3Cc2cc(C)ccc2C)C1	.	.	?	36%	?	-16%
Cc1ccccc1CNC(=O)c1ccccc1N	.	18%	3%	25%	5%	-11%
C=CCc1cccc2cc(C(=O)N3CCN(C(=O)c4ccccc4)CC3)c(=O)oc12	.	-14%	14µM*	27%	?	-15%
Cc1ccc(C)c(-n2cc(-c3ccc(Cl)cc3)nc2SCC(=O)NC2CCS(=O)(=O)C2)c1 (stereo not given)	-18%	8%	45µM*	-16%	?	?
CCOP(=O)(OCC)C(NC(C)=O)C(=O)c1ccccc1 (stereo not given)	-2%	20%	-28%	32%	-11%	-8%
CCOc1ccc(N2C(=O)/C(=C/c3ccco3)N(C)C2=S)cc1	-12%	40µM*	10µM*	4%	-6%	-28%
Cc1ccc2cc(C(c3nnnn3Cc3ccccc3)N3CCc4ccccc43)c(=O)[nH]c2c1 (stereo not given)	.	-11%	9%[12.7 µM]	-3%	?	?
COc1ccc(C(=O)N/N=C/c2cc3ccccc3[nH]c2=S)cc1	.	-8%	0.71µM*	-5%	?	3.2µM*
O=C(Nc1ccc(N2CCC(N3CCCCC3)CC2)c(C(=O)O)c1)c1ccccc1	.	.	-11%[59 µM]	-8%	?	-31%

Screening data from PubChem BioAssay.
